Values joined by “and” are separate entries in the source; they are usually repeats but may differ in a detail not shown here. Equal entries are not always repeated. In all, about 5,500 compounds went through this assay and about 2,000 (36%) were called active. Roughly 18% stayed inconclusive and do not appear here. Rule as the data show it: active = normalized growth mostly below about 0.91 (no sharp cut-off); inconclusive = no clear call, values can overlap the other calls; inactive = mostly above about 0.92. Some of the results follow.
Assay: chemical genetic growth profiling, strain panel (AID 1159580);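 also: tested at 20 µM; growth read once vehicle control cultures reached saturation at 30 °C; 1 = growth at the plate median or of vehicle wells; lower values mean less growth of the strain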
Conditions: S. cerevisiae deletion strains, growth OD

Measured: normalized growth

CN1C(CC(=O)c2ccccc2)CCCC1CC(O)c1ccccc1 (configuration not stated)
inactive: locus YAL013W, strain DEP1, hits give low values 1.01 | locus YAL021C, strain ccr4, hits give low values 0.974 | locus YAL026C, strain drs2, hits give low values 0.976 | locus YAL030W, strain snc1, hits give low values 0.977 | locus YBL061C, strain skt5, hits give low values 0.976 | locus YBR009C, strain hhf1, hits give low values 0.972 | locus YBR021W, strain FUR4, hits give low values 1.02 | locus YBR023C, strain chs3, hits give low values 0.977 | locus YBR171W, strain sec66, hits give low values 0.989 | locus YBR229C, strain ROT2, hits give low values 1.01 | locus YBR231C, strain swc5, hits give low values 0.978 | locus YBR279W, strain paf1, hits give low values 0.984 | locus YCL011C, strain gbp2, hits give low values 0.966 | locus YCL016C, strain dcc1, hits give low values 0.978 | locus YCL029C, strain bik1, hits give low values 0.968 | locus YCL061C, strain MRC1, hits give low values 0.993 | locus YCL069W, strain vba3, hits give low values 0.982 | locus YCR088W, strain abp1, hits give low values 0.984 | locus YDL005C, strain med2, hits give low values 0.98 | locus YDL035C, strain GPR1, hits give low values 1.01 | locus YDL040C, strain nat1, hits give low values 0.976 | locus YDL074C, strain BRE1, hits give low values 1.01 | locus YDL101C, strain DUN1, hits give low values 1.01 | locus YDL134C, strain PPH21, hits give low values 1.01 | locus YDL185W, strain tfp1, hits give low values 0.992 | locus YDL192W, strain arf1, hits give low values 0.991 | locus YDR001C, strain nth1, hits give low values 0.979 | locus YDR069C, strain doa4, hits give low values 0.999 | locus YDR101C, strain arx1, hits give low values 0.97 | locus YDR137W, strain rgp1, hits give low values 0.918 | locus YDR150W, strain NUM1, hits give low values 1.02 | locus YDR159W, strain sac3, hits give low values 0.959 | locus YDR162C, strain NBP2, hits give low values 1.01 | locus YDR195W, strain ref2 0.928 | locus YDR297W, strain sur2, hits give low values 0.98 | locus YDR318W, strain mcm21, hits give low values 0.994 | locus YDR334W, strain swr1, hits give low values 0.975 | locus YDR335W, strain msn5, hits give low values 0.986 | locus YDR388W, hits give low values 0.975 | locus YDR392W, strain spt3, hits give low values 0.934 | locus YDR502C, strain sam2, hits give low values 0.98 | locus YEL003W, strain gim4, hits give low values 0.991 | locus YEL037C, strain rad23, hits give low values 0.984 | locus YEL061C, strain CIN8 (second series), hits give low values 0.966 | locus YEL061C, strain CIN8, hits give low values 1.01 | locus YER015W, strain faa2, hits give low values 0.989 | locus YER016W, strain bim1, hits give low values 0.98 | locus YER110C, hits give low values 0.981 | locus YER111C, strain swi4, hits give low values 0.98 | locus YER155C, strain BEM2 (second series), hits give low values 0.982 | locus YER155C, strain BEM2, hits give low values 1.01 | locus YER167W, strain BCK2, hits give low values 1.02 | locus YFR010W, strain ubp6, hits give low values 0.967 | locus YGL078C, strain dbp3, hits give low values 0.977 | locus YGL086W, strain mad1, hits give low values 0.997 | locus YGL167C, strain pmr1, hits give low values 0.963 | locus YGL173C, strain kem1, hits give low values 0.982 | locus YGL227W, strain vid30, hits give low values 0.962 | locus YGL240W, strain doc1, hits give low values 0.981 | locus YGL248W, strain PDE1, hits give low values 1.02 | locus YGL253W, strain hxk2, hits give low values 0.991 | locus YGR078C, strain PAC10, hits give low values 0.996 | locus YGR135W, strain pre9, hits give low values 0.968 | locus YGR229C, strain SMI1, hits give low values 0.967 | locus YGR252W, strain gcn5, hits give low values 1 | locus YHR013C, strain ard1, hits give low values 0.952 | locus YHR027C, strain rpn1, hits give low values 0.973 | locus YHR030C, strain SLT2, hits give low values 1.01 and 0.976 | locus YHR079C, strain IRE1 (second series), hits give low values 0.985 | locus YHR079C, strain IRE1, hits give low values 0.983 | locus YHR094C, strain hxt1, hits give low values 0.988 | locus YHR129C, strain ARP1, hits give low values 1.01 | locus YHR142W, strain chs7, hits give low values 0.999 | locus YHR200W, strain rpn10, hits give low values 0.989 | locus YIL066C, strain RNR3, hits give low values 1.01 | locus YIL073C, strain SPO22, hits give low values 1.02 | locus YIL125W, strain kgd1, hits give low values 1 | locus YIR030C, strain dcg1, hits give low values 0.993 | locus YJL092W, strain hpr5, hits give low values 0.982 | locus YJL095W, strain BCK1 (second series), hits give low values 0.979 | locus YJL095W, strain BCK1, hits give low values 0.975 and 0.978 | locus YJL115W, strain asf1, hits give low values 0.978 | locus YJL129C, strain trk1, hits give low values 0.974 | locus YJL134W, strain LCB3, hits give low values 1.01 | locus YJL154C, strain vps35, hits give low values 0.97 | locus YJL164C, strain tpk1, hits give low values 0.996 | locus YJL166W, strain qcr8, hits give low values 0.984 | locus YJL168C, strain set2, hits give low values 0.99 | locus YJL187C, strain SWE1 (second series), hits give low values 0.996 | locus YJL187C, strain SWE1, hits give low values 0.975 | locus YJR043C, strain POL32, hits give low values 1 | locus YJR066W, strain TOR1, hits give low values 0.935

Source: PubChem BioAssay AID1159580 (chemical genetic matrix, 2015)
